Laboratory results taken from PubChem BioAssay (NCATS).
Results filed as inconclusive are left out. Active and inactive are the calls of the source. The call rests on the fitted dose curve; in most records, active means well fitted cell-killing curve with a large enough effect; inconclusive means small, poorly fitted or top-dose-only effect, or effect the other way; inactive means no such curve, though single readings can be large or run the other way.

Assay: Quantitative High-Throughput drug screen in 47 multiple myeloma cell lines against the NCATS MIPE library collection: AMO1_DSMZ cell viability assay (AID 1918927; further: nearly all actives have a fitted effect of over 30% in size)
Conditions: AMO1 myeloma cells viability, CellTiter-Glo ATP luminescence, 48 h; series mostly up to 45.8 µM
From the text: PI: Beverly A. Mock Ph.D.
Laboratory of Cancer Biology and Genetics,
Center for Cancer Research, National Cancer Institute,
National Institute of Health, Bethesda, Maryland
Drug resistance and disease progression are common in multiple myeloma (MM) patients, underscoring the need for new therapeutic combinations. […] We hypothesized that effective combinations would reduce MYC expression and enhance p16 activity. […] These preclinical data identify potentially useful drug combinations for evaluation in drug-resistant MM and reveal potential mechanisms of combined drug sensitivity.
Described herein is the primary MIPE qHTS used to cherrypick compounds. Validated compounds were then further tested for potential synergistic activiy.
[1] Peat TJ, Gaikwad SM, Dubois W, Gyabaah-Kessie N, Zhang S, Gorjifard S, Phyo Z, Andres M, Hughitt VK, Simpson RM, Miller MA, Girvin AT, Taylor A, Williams D, D'Antonio N, Zhang Y, Rajagopalan A, Flietner E, Wilson K, Zhang X, Shinn P, Klumpp-Thomas C, McKnight C, Itkin Z, Chen L, Kazandijian D, Zhang J, Michalowski AM, Simmons JK, Keats J, Thomas CJ, Mock BA. Drug combinations identified by high-throughput screening promote cell cycle transition and upregulate Smad pathways in myeloma. Cancer Lett. 2023 Aug 1;568:216284. doi: 10.1016/j.canlet.2023.216284. Epub 2023 Jun 24. PMID: 37356470; PMCID: PMC10408729.
SEQUENCE No. (e.g., 1, 2, 3, etc.); […] (e.g., Cells, Incubation, Reagent, etc.); VALUE and DESCRIPTION.
1; Cells; 5 uL; white, solid bottom 1536-well Greiner assay plate.
2; Compounds; 23 nL; Kalypsis pin tool (Wako USA) equipped with a 1536-well pin head to transfer to the assay plates.
3; Incubation; 48 hours; 37C incubation.
4; Reagent;5uL; CellTiter Glo (Promega).
5; Detector; 425V; Luminescence; Viewlux PerkinElmer.
NOTES (numbers refer to Sequence numbers above)
1. The cell-based screening methods employed in this study were like those previously published. Briefly, the corresponding myeloma cell lines were screened in 1,536-well plates with 500 cells, 5-uL per well for inhibition of cell viability (assessed by measuring ATP levels with CellTiterGlo).
2. NCATS MIPE 4.0 library of approved and investigational drugs were added using the Kalypsis pin tool. Wells treated with DMSO only for 100% viability and media only wells for 0% viability were used as controls.
3. The assay plates were covered and incubated for 48 hours in a 37C, 5% CO2 incubator with controlled humidity.
4. After 48 hours, CellTilter-GloTM luminescent substrate mix (Promega) reagent was added to the assay plate and plates we incubated for 5 min at room temperature.
5. Signal was measured as median relative luminescence units on a ViewLux (PerkinElmer) multiplate reader.
[1] Heske CM, Davis MI, Baumgart JT, Wilson K, Gormally MV, Chen L, Zhang X, Ceribelli M, Duveau DY, Guha R, Ferrer M, Arnaldez FI, Ji J, Tran HL, Zhang Y, Mendoza A, Helman LJ, Thomas CJ. Matrix Screen Identifies Synergistic Combination of PARP Inhibitors and Nicotinamide Phosphoribosyltransferase (NAMPT) Inhibitors in Ewing Sarcoma. Clin Cancer Res. 2017 Dec 1;23(23):7301-7311. doi: 10.1158/1078-0432.CCR-17-1121. Epub 2017 Sep 12. PMID: 28899971; PMCID: PMC6636827.
Potency means the concentration at half of the fitted maximal effect.

Compound	Potency
Cc1cc(-c2ccc(CC(=O)Nc3ccc(-c4cccnc4)cc3)cc2)ccn1	18.7 µM (active)
CCCCCCCc1ccc(CCc2cccc(O)c2C(=O)O)cc1	inactive
CCN(CC)CCCC(C)Nc1ccnc2cc(Cl)ccc12 (stereo not given)	0.187 µM (active)
O=C(Nc1nc2ccccc2n1CCN1CCOCC1)c1cccc([N+](=O)[O-])c1	4.18 µM (active)
CCOC(=O)N1CCC(=C2c3ccc(Cl)cc3CCc3cccnc32)CC1	inactive
Cc1ccccc1C(C(=O)NC1CCCC1)N(C(=O)Cn1cnc2ccccc21)c1cccc(F)c1 (stereo not given)	0.0264 µM (active)
CCN(CC)CCCC(C)Nc1nc(C)cc(Nc2ccc3nc(C)cc(N)c3c2)n1 (stereo not given)	inactive
COc1ccc(-c2c(-c3ccc(O)cc3O)n[nH]c2C)cc1	42.9 µM (active)
Cc1c(CN2CCN(C(=O)C(C)C)CC2)sc2c(N3CCOCC3)nc(-c3cnc(N)nc3)nc12	0.166 µM (active)
CN(C)C(=O)c1ccc(S(=O)(=O)c2ccc(NC(=O)[C@@](C)(O)C(F)(F)F)c(Cl)c2)cc1	14.8 µM (active)
Cc1cnc(NC(=O)C2=C(O)c3ccccc3S(=O)(=O)N2C)s1	inactive
O=c1ncn2nc(Sc3ccc(F)cc3F)ccc2c1-c1c(Cl)cccc1Cl	18.7 µM (active)
COc1ccc(-c2ccc3c(N4CCOCC4)nc(N4C[C@@H](C)O[C@@H](C)C4)nc3n2)cc1CO	1.32 µM (active)
O=C(NOC[C@H](O)CO)c1ccc(F)c(F)c1Nc1ccc(I)cc1F	3.72 µM (active)
CN1CCN(CCCN2c3ccccc3Sc3ccc(C(F)(F)F)cc32)CC1	inactive
N#CC[C@H](C1CCCC1)n1cc(-c2ncnc3[nH]ccc23)cn1	6.62 µM (active)
CCOc1cc(C=C2C(=O)N(c3ccccc3)N=C2C)cc(Cl)c1OCC(=O)OC	inactive
NC(N)=NC(=O)c1nc(Cl)c(N)nc1N	14.8 µM (active)
Cc1cc2c(F)c(Oc3ncnn4cc(OC[C@@H](C)O)c(C)c34)ccc2[nH]1	4.69 µM (active)
COc1ccccc1[C@H](c1cccc2ccccc12)[C@@](C)(C#N)C(=O)N1CCC(c2cccc(C(F)(F)F)c2)CC1	2.64 µM (active)

Compound	Potency
Cc1cccc(-c2[nH]c(C(C)(C)C)nc2-c2ccc3nccnc3c2)n1	5.26 µM (active)
Cc1cc(SCc2sc(-c3ccc(C(F)(F)F)cc3)nc2C)ccc1OCC(=O)O	inactive
COc1cc2nccc(Oc3ccc(NC(=O)NC4CC4)c(Cl)c3)c2cc1C(N)=O	2.09 µM (active)
Cc1ccc(N(CC2=NCCN2)c2cccc(O)c2)cc1	23.5 µM (active)
Nc1cccc(S(=O)(=O)N2CCCN(S(=O)(=O)c3ccc4c(c3)OCCO4)CC2)c1	4.18 µM (active)
CCCS(=O)(=O)Nc1ccc(F)c(C(=O)c2c[nH]c3ncc(Cl)cc23)c1F	20.9 µM (active)
N[C@@H]1CONC1=O	inactive
Cc1ccccc1C(OCCN(C)C)c1ccccc1 (stereo not given)	inactive
NNCCc1ccccc1	18.7 µM (active)
CC1(C)CNc2cc(NC(=O)c3cccnc3NCc3ccncc3)ccc21	inactive
NC(=O)c1cnccn1	inactive
COc1cccc2cc(-c3nc(C4CCC(C(=O)O)CC4)n4ncnc(N)c34)[nH]c12 (stereo not given)	0.372 µM (active)
O=C(O)CCc1ccc(NCc2cccc(Oc3ccccc3)c2)cc1	inactive
Nc1ccc(S(=O)(=O)Nc2ccnn2-c2ccccc2)cc1	inactive
CC(c1cc2ccccc2s1)N(O)C(N)=O (stereo not given)	inactive
Nc1nc2[nH]cc(CCc3ccc(C(=O)N[C@@H](CCC(=O)O)C(=O)O)cc3)c2c(=O)[nH]1	0.526 µM (active)
Cc1c(CCOc2ccc(C(=O)O)cc2)c2cc(Cl)ccc2n1C(c1ccccc1)c1ccccc1	inactive
CC[C@@H](C)[C@H](NC(=O)[C@H](CC1CCCCC1)NC(=O)c1ccno1)C(=O)N1CCC2(CCc3ccccc32)CC1	inactive
CCn1c(-c2nonc2N)nc2cnc(Oc3cccc(NC(=O)c4ccc(OCCN5CCOCC5)cc4)c3)cc21	5.9 µM (active)
C[C@]12CC[C@H](O)CC1=CC[C@@H]1[C@H]2CC[C@]2(C)C(c3cccnc3)=CC[C@H]12	inactive
